A selection: hits, their analogues and other compounds. The true share with any hit is near 4.1%.
AmpC inh detg: AmpC beta-lactamase inhibition with detergent present | AmpC hydrolysis of nitrocefin, absorbance 480 nm, 0.01% Triton | P00811 | Potency, µM (doses to about 114 µM), inactives show at the highest dose activity change, negative = inhibition, actives largely listed as inhibitors | 0.041% of 370,000 active;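 further: 0% = no-compound wells and -100% = no-enzyme wells; nearly all actives have a fitted effect of over 25% in size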
Target sequence (P00811 whole entry, looked up): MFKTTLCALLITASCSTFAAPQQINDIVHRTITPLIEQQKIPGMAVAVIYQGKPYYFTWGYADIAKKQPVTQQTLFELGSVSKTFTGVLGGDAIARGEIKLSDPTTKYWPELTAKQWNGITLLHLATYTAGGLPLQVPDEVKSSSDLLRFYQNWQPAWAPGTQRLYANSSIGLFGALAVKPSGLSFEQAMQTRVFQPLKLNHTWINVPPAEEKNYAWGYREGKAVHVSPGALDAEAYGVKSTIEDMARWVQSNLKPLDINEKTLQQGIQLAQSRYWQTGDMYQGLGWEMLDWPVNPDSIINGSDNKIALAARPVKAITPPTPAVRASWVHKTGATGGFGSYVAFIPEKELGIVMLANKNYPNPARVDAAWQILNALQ
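AmpC (5.3 nM in the dispensed reagent) in 20 mM phosphate pH 7.0 with 0.01% (detergent screen) or 0.0001% Triton X-100 was preincubated with compounds for 15 min at room temperature. Nitrocefin was then added from an 800 uM solution, and hydrolysis was followed at 480 nm.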
FMDV inh: foot and mouth disease virus antiviral activity | FMDV antiviral cell-based qHTS | Potency, µM (highest dose often 57.9 µM), for the others: top-dose activity change, negative = inhibition, hits mostly inhibitors | 1.2% of 410,000 active | AID 1159524; calls by dose curve; tested in HEK293T cells; further: read-out not given here; nearly all actives have a fitted effect of over 45% in size
AmpC no deterg: inhibitors of E. coli AmpC beta-lactamase without detergent; P00811; AmpC nitrocefin hydrolysis, absorbance 480 nm, 0.0001% Triton; Potency, µM (top dose mostly 57.1 µM), for the others: at the top dose activity change, negative = inhibition, actives largely listed as inhibitors; 0.52% of 330,000 active; AID 485341;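 further: plate controls were no compound for no effect and no enzyme for full effect; nearly all actives have a fitted effect of over 20% in size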
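20 mM phosphate pH 7.0 + 0.01% (detergent screen) or 0.0001% Triton X-100; 5.3 nM AmpC reagent; cpd preinc 15 min RT; nitrocefin (800 uM stock) to start; A480 q20 s × 4 min; Activity was normalised to no-enzyme and no-compound control wells.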
AMA1 RON2 block: inhibitors of Plasmodium falciparum AMA1-RON2 interaction; Potency, µM (doses to about 58.2 µM), for the others: at the highest dose activity change, negative = inhibition, usual class: inhibitors; 0.2% of 360,000 active; AlphaScreen AMA1-biotinylated RON2 peptide binding;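 further: 0% = vehicle wells and -100% = peptide control; nearly all actives have a fitted effect of over 45% in size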
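AMA1 (3D7) with his tag at 25 nM final met compounds first, then biotinylated RON2 peptide at 25 nM; detection used donor plus acceptor beads, 10 µg/mL apiece, read by AlphaScreen after 30 min at room temperature.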
Sm TGR inh: blocks Schistosoma mansoni thioredoxin glutathione reductase | Q962Y6 | purified TGR, DTNB reduction, TNB absorbance 405 nm | Potency, µM (series often up to 114 µM), inactives show at the highest dose activity change, negative = inhibition, actives largely listed as inhibitors | 3% of 360,000 active; further: nearly all actives have a fitted effect of over 60% in size
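Kinetic colorimetric format: TGR-catalysed, NADPH-driven DTNB reduction monitored via TNB absorbance. Enzyme dispensed at 20 nM; compound exposure 15 min at room temperature before reaction start.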
The depositor's hits bear a star; ? = inconclusive; · = no result given; [ ] = dose if it differs, or a comment. Unless noted, the call rests on the fitted dose curve; in most records, active means well fitted curve in the direction sought with a large enough effect; inconclusive means small, poorly fitted or top-dose-only effect, or another doubt; inactive means no such curve, though single readings can be large; an effect the other way counts as inactive or inconclusive. Unless noted, on the % scale 0 is the no-effect control and ±100 the full control effect; potency means the concentration at half of the fitted maximal effect.

SMILES | AmpC inh detg | FMDV inh | AmpC no deterg | AMA1 RON2 block | Sm TGR inh
CCOc1ccc(-c2c(C(=O)N/N=C/c3cccc(Br)c3)nnn2-c2nonc2N)cc1 | 1% | -21% | 16µM* | 41% | 2%
O=C(Nc1cccc(S(=O)(=O)NC2=NCCCCC2)c1)c1cc(-c2ccco2)nc2ccccc12 | 5% | -17% | -42% | 2% | 11µM*
CC(C)Oc1ccc(C(=O)CCN2CCOCC2)cc1 | · | -15% | · | -2% | ·
CCOC(=O)CSC1=NC(=O)CS1 | 8% | -18% | -13% | 11% | 32µM*
O=C(/C=C/c1ccccc1Cl)c1ccc(O)cc1 | -9% | 13% | -48% | -2% | 45µM*
CC1CCCCC1NS(=O)(=O)c1ccc(S(=O)(=O)N2CCN(CCC#N)CC2)cc1 (stereo not given) | ? | 0% | 45µM* | 18% | 19%
COC(=O)c1c(OCc2cccnc2)cc(=O)n2c1CCN(C(=O)c1cccc(N(C)C)c1)CC2 | · | 9% | · | · | ·
Cc1nc2ccc(S(=O)(=O)NCC(=O)N3CCc4ccccc43)cc2s1 | -5% | 21% | -6% | -9% | 56µM*
O=[N+]([O-])c1ccc(S(=O)(=O)Nc2nnc(C(F)(F)F)s2)cc1 | 4% | 12% | -23% | -14% | 14µM*
COc1ccc(N2CCN(Cc3nnc(-c4cccc(Br)c4)o3)CC2)cc1 | 15% | 18% | · | · | 1%
COc1cc(C2C3=C(CC(C)(C)CC3=O)Nc3c2c(=O)[nH]c(=O)n3Cc2ccccc2)ccc1O (stereo not given) | ? | -6% | ? | 13% | 50µM*
c1ccc(CSc2nnc(NC3CCCCC3)s2)cc1 | · | 73% | · | 3% | ·
O=C(Nc1ccccc1)Nc1cc([N+](=O)[O-])ccc1F | ? | -12% | -34% | 5% | 4%
O=C(N/N=C/c1ccc(N2CCOCC2)o1)c1cccc(C(F)(F)F)c1 | -5% | -14% | 56% | 71% | 11µM*
CCCC(=O)Nc1ccc(C(=O)NCc2ccccc2Cl)cc1 | -1% | 11% | -32% | -13% | 3%
COCC(=O)N1CCCC(C(=O)c2ccc(-c3ccccc3)cc2)C1 (stereo not given) | ? | 24% | 125% | 3% | 28µM*
CC(=O)N(CCC(c1ccco1)C(C)C)Cc1ccc(Cl)cc1 (stereo not given) | 10% | -28% | 44% | -24% | 20µM*
NC(=O)c1ccsc1NC(=O)COC(=O)/C=C/c1ccccc1[N+](=O)[O-] | · | 32µM* | -45% | -8% | ·
Cc1cc(C2=NNC(=NC3CC3)SC2)c(C)n1-c1c(C)n(C)n(-c2ccccc2)c1=O | ? | 14% | 26% | 100% | 0%
O=C1NC(=O)N(Cc2ccc(F)cc2)C(=O)/C1=C\C=C\c1ccco1 | 6% | 28µM* | -49% | -15% | 7.9µM*
O=C1NC(=O)N(Cc2ccco2)C(=O)/C1=C/c1cccn1CCOc1ccccc1Cl | -12% | -18% | 13µM* | -10% | ?
O=C(COc1ccccc1[N+](=O)[O-])Nc1ccc(N2CCN(C(=O)c3cccs3)CC2)cc1 | -3% | 13µM* | 47% | -18% | 1%
CC(=O)OC(C(=O)NCc1ccco1)c1ccncc1 (stereo not given) | -11% | -20% | 0% | 1% | 45µM*
COc1cccc(C(c2nnnn2C(C)(C)C)N2CCN(C/C=C/c3ccccc3)CC2)c1OC (stereo not given) | · | -10% | · | -29% | ·
COc1ccccc1Nc1nc(N)nc(CCl)n1 | -1% | -4% | -2% | 36% | 28µM*
SMILES | AmpC inh detg | FMDV inh | AmpC no deterg | AMA1 RON2 block | Sm TGR inh
Oc1c(Cl)cc(Cl)cc1C(C#Cc1ccccc1)N1CCOCC1 (stereo not given) | 1% | -18% | 0.32µM* | -4% | -21%
COc1cc(NC(=O)Cn2nnc(-c3ccc(C(F)(F)F)cc3)n2)c(C(=O)O)cc1OC | 1% | 23% | · | · | 8%
CCOC(=O)c1ccc(S(=O)(=O)N2CCN(C3CCCC3)CC2)cc1 | 2% | -23% | -20% | -12% | 13µM*
Cc1ccc(/C=C/C(=O)NCCc2ccccc2)o1 | 6% | 12% | 0% | -11% | 3.2µM*
COc1ccc(NC(=O)c2cc(OCCCN(C)C)nn2Cc2ccccc2)cc1 | · | -8% | · | · | ·
CC1CCCC(C)N1/N=C/c1ccc([N+](=O)[O-])cc1 (stereo not given) | 1% | -13% | -9% | ? | 9%
COc1cccc(CNC(=O)CCc2nnc3n(CC(C)C)c(=O)c4ccccc4n23)c1 | 27% | -12% | · | · | 3%
COC(=O)c1[nH]c2ccc(C)cc2c1NC(=O)CN1CCN(c2ccc(F)cc2)CC1 | -4% | 25µM* | -12% | 7% | -6%
COc1ccc(OC)c(NC(=O)c2c(NCc3ccc(OC)c(OC)c3)sc3c2CCC3)c1 | 2% | ? | · | · | -5%
Cc1ncc2c(c1CNC(=O)c1ccc3c(c1)OCO3)CCN(C(=O)c1ccoc1)C2 | · | 3% | · | · | ·
COC(=O)N1C(=O)[C@](c2ccc(OC)cc2)(C(C)C)N1C(=O)OC | -14% | -22% | 22% | -1% | 45µM*
COCCn1c(C)cc(O)c(C(c2ccc(OC)cc2)N2CCCCC2)c1=O (stereo not given) | -7% | -15% | · | · | ?
C(=C\c1ccccc1)/CSc1nnc(-c2cnccn2)n1Cc1ccco1 | -2% | -18% | 11% | -12% | 20µM*
COCCOC(=O)C1=C(C)NC(=O)NC1c1ccc(-c2ccc(F)cc2)o1 (stereo not given) | 1% | -3% | -9% | -7% | 10µM*
COc1ccc(NC(=O)CCc2c(C)nn(-c3ccc(N4CCOCC4)nn3)c2C)cc1Cl | 22% | 49% | · | · | -3%
CSc1ccccc1OCc1cc(C(=O)N(C)Cc2ccc(C)o2)no1 | 1% | 27% | -12% | -8% | 7.9µM*
COC(=O)c1c(NC(=O)/C=C/C(=O)O)sc(C)c1-c1ccc(C)cc1 | 4% | 0% | -10% | -12% | ·
COc1ccc(NC(=O)Nc2cc(C)cc(C)c2)cn1 | 1% | -3% | -41% | 8% | 4%
COCCn1c(C)cc(O)c(C(c2ccc(F)cc2)N2CCC(C)CC2)c1=O (stereo not given) | 19% | -7% | · | · | 10µM*
CC(=O)Nc1c(C(=O)Nc2cccc(C)c2)nnn1-c1ccc(C)cc1 | 20% | 11% | · | · | -27%
CCOc1ccc(C(=O)N2CCn3c2nc2ccccc23)cc1 | 2% | 21% | -13% | 6% | 45µM*
CCOC(=O)c1ccccc1NC(=O)CSc1nc2ncccc2[nH]1 | 13% | -16% | · | · | 1%
C[C@@]12CCC(O)C[C@H]1CCc1ccccc12 (stereo not given in full) | · | 2% | · | · | ·
C/C(=N\NC(=O)c1ccc(NS(=O)(=O)c2cccs2)cc1)c1ccc2c(c1)OCO2 | 1% | 26% | 18µM* | 23% | 28%
CCOCc1cc(CN2CCN(c3cccc(Cl)c3)CC2)c(O)c2ncccc12 | 18% | -23% | · | · | -32%

Source: PubChem (National Center for Advancing Translational Sciences (NCATS))
